Shiga inhibitor = A qHTS for Small Molecule Inhibitors of Shiga Toxin; AID 2315, 2010; Vero cells, Shiga toxin protein synthesis inhibition reporter; hit rate 9.2% among 290,000; inhibition, % at 38.7 µM; in the data active = inhibition mostly above about 28%, no sharp cut-off; inactive = mostly below about 43%; note: 0% is about no effect
CHX counter = Cycloheximide Counterscreen for Small Molecule Inhibitors of Shiga Toxin; cell reporter, cycloheximide protein synthesis inhibition counterscreen; max response, %; hit rate 12% among 300,000; in the data active = max response mostly above about 13%, no sharp cut-off; inactive = mostly below about 14%; note: read at 38.3 µM for the half of the compounds with a filed dose; 0% is about no effect
Giardia FBPA inh = qHTS Assay for Inhibitors of Fructose-1,6-bisphosphate Aldolase from Giardia Lamblia. A8B2U2. purified Giardia FBPA. Potency, µM (titrated, usually from 59.6 µM), without a hit: top-dose activity, negative = inhibition, usual class: inhibitors. hit rate 0.71% among 290,000; note: potency is the fitted concentration of half-maximal effect; % is set by controls: 0 for no effect and ±100 for the full control effect; nearly all actives have a fitted effect of over 55% in size
Target sequence (A8B2U2 whole entry, looked up): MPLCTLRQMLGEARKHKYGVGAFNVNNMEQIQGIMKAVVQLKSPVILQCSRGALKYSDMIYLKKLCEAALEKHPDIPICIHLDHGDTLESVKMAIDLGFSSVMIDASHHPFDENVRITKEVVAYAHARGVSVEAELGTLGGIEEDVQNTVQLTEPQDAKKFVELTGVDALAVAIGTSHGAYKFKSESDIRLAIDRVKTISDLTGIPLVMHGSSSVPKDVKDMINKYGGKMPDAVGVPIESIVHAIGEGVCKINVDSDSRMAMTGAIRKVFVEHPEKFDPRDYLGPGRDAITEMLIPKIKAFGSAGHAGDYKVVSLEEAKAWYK
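40 nM FBPA preincubated 10 min at RT with compound (up to 57.5 uM final), then substrate plus GAPDH/TPI/NAD/arsenate coupling and diaphorase/resazurin added. Fluorescence read after 20 min at RT, 525/598 nm.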
Sm TGR block = qHTS Assay for the Inhibitors of Schistosoma Mansoni Peroxiredoxins | Schistosoma mansoni thioredoxin glutathione reductase (TGR), Q962Y6 | purified TGR, DTNB reduction, TNB absorbance 405 nm | Potency, µM (doses to about 114 µM), for the others: at the highest dose activity change, negative = inhibition, usual class: inhibitors | hit rate 3% among 360,000 | AID 485364, 2010; note: potency is the fitted concentration of half-maximal effect; % is set by controls: 0 for no effect and ±100 for the full control effect; nearly all actives have a fitted effect of over 60% in size
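First, TGR (20 nM dispensed) and NADPH were mixed with compound. Second, a 15 min room-temperature incubation followed. Third, further NADPH and then DTNB were added to start the reaction. Finally, TNB absorbance was monitored kinetically.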
LmPK inhibitor = qHTS Assay for Inhibitors of Leishmania Mexicana Pyruvate Kinase (LmPK). purified LmPK, Kinase-Glo ATP luminescence, 1 h. Potency, µM (highest dose often 57.5 µM), inactives show at the top dose activity change, negative = inhibition, hits mostly inhibitors. hit rate 0.37% among 290,000. AID 1721, 2009; note: potency is the fitted concentration of half-maximal effect; % is set by controls: 0 for no effect and ±100 for the full control effect
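0.1 nM LmPK, 0.5 mM PEP, 0.1 mM ADP; 50 mM imidazole pH 7.2, 7 mM MgCl2, 50 mM KCl; 1 h RT. Kinase-Glo luminescence readout, normalized to no-enzyme (full inhibition) and uninhibited wells.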
Tb PYK inh = qHTS of Trypanosoma Brucei Inhibitors; hit rate 0.12% among 410,000; Potency, µM (titrated, usually from 76.8 µM), for inactives: top-dose activity, negative = inhibition, hits mostly inhibitors; TbPYK enzyme, Kinase-Glo Plus ATP luminescence, 45 min; pyruvate kinase (Trypanosoma brucei), Q57TT1; note: potency is the fitted concentration of half-maximal effect; % is set by controls: 0 for no effect and ±100 for the full control effect; nearly all actives have a fitted effect of over 50% in size
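Luminescence from Kinase-Glo Plus, added after a 45-minute room-temperature reaction, served as the end-point read-out. The enzyme and substrate were preincubated with compound before ADP (130 uM final) initiated turnover. Concentration-effect curves came from normalized qHTS data.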
Numbers without * were called inactive. Many of the other results were omitted from the sample, so hits are more common in it than they were. Unless noted, calls come from the whole dose curve; as a rule, active = well fitted curve in the direction sought with a large enough effect; inconclusive = small, poorly fitted or top-dose-only effect, or another doubt; inactive = no such curve, though single readings can be large; an effect the other way counts as inactive or inconclusive.

Screening O=[N+]([O-])c1ccc2nc(NN=Cc3ccc(O)cc3)sc2c1 returned Tb PYK inh 0.2%.
Screening CCOc1ccc(NC(=O)c2ccc(N)cc2)cc1 returned Shiga inhibitor 25.3*, CHX counter 12.4*, Giardia FBPA inh 0.6%, Sm TGR block -15.7%, LmPK inhibitor -21.5% and Tb PYK inh 1.6%.
For NNc1nc(-c2ccccc2)nc2sc3c(c12)CCCC3 the results were Shiga inhibitor 108.6*, CHX counter 62.0*, Giardia FBPA inh -12.4%, Sm TGR block -5.0%, LmPK inhibitor -5.8% and Tb PYK inh -5.1%.
Nc1nnnn1-c1cccc([N+](=O)[O-])c1 was read as Tb PYK inh 0.0%.
`Nc1c(-c2ccccc2)cnc2cc(-c3ccccc3)nn12` gave Shiga inhibitor 35.7*, CHX counter 23.9*, Giardia FBPA inh -2.2%, Sm TGR block 3.5%, LmPK inhibitor 9.7% and Tb PYK inh -8.4%.
For O=C(Nc1ccc(Br)cc1)c1cc(-c2ccc3c(c2)OCO3)on1 the results were Shiga inhibitor 33.2, CHX counter 13.3*, Giardia FBPA inh 8.2%, Sm TGR block -9.2%, LmPK inhibitor 1.5% and Tb PYK inh -1.5%.
For O=C(NCCc1ccncc1)c1ccc2nc(Cc3cccc(Cl)c3)oc2c1 the results were Shiga inhibitor -9.9, CHX counter -0.2, Sm TGR block 0.8%, LmPK inhibitor 0.7% and Tb PYK inh 2.3%.
For COc1ccc(CNc2ccccn2)c(O)c1 the results were Shiga inhibitor 47.7*, CHX counter 20.1*, Giardia FBPA inh 3.4%, Sm TGR block inconclusive, LmPK inhibitor -1.9% and Tb PYK inh 1.7%.
For Cc1csc(NC(=O)c2ccccc2O)n1 the results were Shiga inhibitor 89.2*, CHX counter 56.4*, Giardia FBPA inh -23.0%, Sm TGR block 5.0%, LmPK inhibitor -10.5% and Tb PYK inh -0.8%.
For Cc1cc(Cl)ccc1OCC(=O)Nc1ccncc1 the results were CHX counter 27.0*, Giardia FBPA inh -1.1%, Sm TGR block 6.5%, LmPK inhibitor -0.1% and Tb PYK inh -20.6%.
Screening O=C1CC(Sc2nnnn2-c2ccccc2)C(=O)N1c1cccc(Cl)c1 (stereo unspecified) returned Shiga inhibitor 24.4, CHX counter 20.5*, Giardia FBPA inh -25.8%, Sm TGR block 2.82µM*, LmPK inhibitor 0.6% and Tb PYK inh inconclusive.
Screening Cc1nc2ccc(C(=O)N/N=C/c3cc([N+](=O)[O-])ccc3O)cc2[nH]1 returned Shiga inhibitor 4.8, CHX counter -2.1, Giardia FBPA inh 6.5%, Sm TGR block -8.3%, LmPK inhibitor -1.6% and Tb PYK inh 9.0%.
`Cc1ccccc1-c1cncnc1Nc1ccc(F)cc1` gave Giardia FBPA inh -2.8%.
Screening Cc1nc2nc(-c3ccc(Cl)cc3)[nH]n2c(=O)c1C returned Shiga inhibitor 37.7*, CHX counter 4.8, Giardia FBPA inh inconclusive, Sm TGR block 4.3% and LmPK inhibitor 1.1%.
`Fc1ccc(N=Cc2ccc[nH]2)cc1` gave Shiga inhibitor -20.9, CHX counter -3.1, Giardia FBPA inh -2.1%, Sm TGR block -0.2%, LmPK inhibitor 1.7% and Tb PYK inh 0.9%.
`Nc1ccn([C@@H]2O[C@H](CNCc3cnc(N4CCOCC4)nc3)[C@@H](O)[C@H]2O)c(=O)n1` gave Tb PYK inh -4.4%.
`Cc1oc(-c2ccccc2)nc1CNS(=O)(=O)c1ccc(Cl)cc1` gave Sm TGR block 5.9% and Tb PYK inh -0.6%.
N#Cc1c(NC(=O)COC(=O)c2ccc(O)cc2O)sc2c1CCC2 was read as Sm TGR block 6.5% and Tb PYK inh 5.0%.
CCN1CCN(c2ccc(NC(=O)c3ccc([N+](=O)[O-])o3)cc2Cl)CC1 was read as Shiga inhibitor -20.1, CHX counter 23.5*, Giardia FBPA inh -20.4%, Sm TGR block inconclusive, LmPK inhibitor -0.1% and Tb PYK inh 6.2%.
Screening c1ccc(CCNc2nc(-c3ccccc3)cs2)cc1 returned Tb PYK inh -7.9%.
For Cc1cc(OCC(=O)Nc2ccncc2)ccc1Br the results were Shiga inhibitor -19.0, CHX counter -7.7, Giardia FBPA inh 1.4%, Sm TGR block 0.0%, LmPK inhibitor 6.2% and Tb PYK inh -17.4%.
Screening S=c1[nH]c(-c2ccccc2)cn1/N=C/c1ccccc1Br returned Shiga inhibitor 35.0, CHX counter 26.7*, Giardia FBPA inh 2.1%, Sm TGR block -13.6%, LmPK inhibitor -5.0% and Tb PYK inh inconclusive.
`Cc1ccc(-n2ncc3c(N(C)C)ncnc32)cc1Cl` gave Sm TGR block 4.5% and Tb PYK inh -8.3%.
COc1ccccc1NC(=O)c1sc2nc(C)c(C(=O)Nc3ccc(C)cc3C)c(-c3ccc(Br)cc3)c2c1N was read as Sm TGR block -0.4% and Tb PYK inh -8.2%.
CC(NC(=O)Cn1c(-c2cccs2)cc2cc(F)ccc21)c1ccccc1 (stereo unspecified) was read as Sm TGR block 0.1% and Tb PYK inh 2.9%.
`O=c1[nH]c2ccc(Br)cc2o1` gave Tb PYK inh -1.7%.
Cc1cc(/C=N\NC(=O)c2cccs2)c(C)n1-c1ccc2ncccc2c1 was read as Shiga inhibitor 134.8*, CHX counter 40.1*, Giardia FBPA inh -11.6%, Sm TGR block -1.0%, LmPK inhibitor -4.5% and Tb PYK inh -7.3%.
COc1ccc(-c2cc(C3C4C=CCC(C)C4C(=O)N3Cc3ccccc3)ccc2F)cc1OC (stereo unspecified) was read as Shiga inhibitor 62.6*, CHX counter 51.4* and Giardia FBPA inh -2.7%.
`COc1ccc(-c2cc(C(F)(F)F)nc(SCC(=O)N(C)Cc3ccccc3)n2)cc1` gave Sm TGR block -0.4% and Tb PYK inh 2.0%.
For CCCCN=C1NN=C(c2cc3ccccc3o2)CS1 the results were Shiga inhibitor 53.5*, CHX counter 41.1*, Giardia FBPA inh 5.5%, Sm TGR block -3.4%, LmPK inhibitor -3.0% and Tb PYK inh -10.4%.
